Results taken from PubChem BioAssay AID454 (Sanford-Burnham Center for Chemical Genomics, 2006).
The whole screen tested about 10,000 compounds, of which about 25 (0.2%) were called active.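 How the source made its calls: active means compound among top-ranked inhibitors of TNF-induced VCAM-1 adhesion protein staining, with the hit upheld by image or statistical review; inactive means the rest, including hits rejected on review.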 The sample as a whole holds a higher share of actives than the screen did.

assay: suppression of endothelial VCAM-1 upregulation – cell-based, plate reader, pooled HUVEC, TNFa stimulus (AID 454); conditions: HUVEC TNFa-induced VCAM-1 surface immunofluorescence; hits give high values,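 compound tested at 5 µM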

Row | SMILES | inhibition
1 | COc1ccc(CCn2c(O)c(C=NCc3cccnc3)c(=O)[nH]c2=O)cc1OC | inactive
2 | O=C(Cn1cc(C(=O)c2ccccc2)c2ccccc21)NCc1ccco1 | inactive
3 | O=C(CN1C(=O)CN=C(c2ccccc2)c2ccccc21)NCc1ccco1 | inactive
4 | Cc1cccc(C2=NCC(=O)N(CC(=O)NCc3ccco3)c3sc4c(c32)CCCC4)c1 | 78.7% (active)
5 | CCOc1ccc(C2SCC(=O)Nc3c2c(=O)[nH]n3C2CCCCCC2)cc1 (stereo not given) | inactive
